Source: PubChem BioAssay
MRP-1 activ – activators of MRP-1. viability increase, % at 10 µM. AID 799. H69AR cells + doxorubicin, viability rescue, CellTiter-Glo. 140,000 tested, 0.61% active;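 active means viability gain under doxorubicin at or above a set limit, the compound median plus 3 SD, cut at about 4.7% in these data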;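 further: MRP-1 overexpressing cells given doxorubicin 25 µM after compound pretreatment; 18-22 h compound pretreatment then 72 h with doxorubicin before readout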
Phagocytosis inh – macrophage phagocytosis inhibition; J774A.1 macrophage IgG-bead phagocytosis, imaging; inhibition, % at 5 µM; 110,000 tested, 0.07% active;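 active means inhibition above the mean of the plate negative controls plus 5 SD, cut at about 13% in these data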;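 further: phagocytic index as fraction of beads internalized from green versus red external bead signal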
sEH activator – soluble epoxide hydrolase (human) activation. purified human sEH enzymatic activity, activator screen. activation, % at 2 µM. 91,000 tested, 0.04% active. AID 717; in the data active means activation above about 37%
Target sequence (P34913 whole entry, looked up): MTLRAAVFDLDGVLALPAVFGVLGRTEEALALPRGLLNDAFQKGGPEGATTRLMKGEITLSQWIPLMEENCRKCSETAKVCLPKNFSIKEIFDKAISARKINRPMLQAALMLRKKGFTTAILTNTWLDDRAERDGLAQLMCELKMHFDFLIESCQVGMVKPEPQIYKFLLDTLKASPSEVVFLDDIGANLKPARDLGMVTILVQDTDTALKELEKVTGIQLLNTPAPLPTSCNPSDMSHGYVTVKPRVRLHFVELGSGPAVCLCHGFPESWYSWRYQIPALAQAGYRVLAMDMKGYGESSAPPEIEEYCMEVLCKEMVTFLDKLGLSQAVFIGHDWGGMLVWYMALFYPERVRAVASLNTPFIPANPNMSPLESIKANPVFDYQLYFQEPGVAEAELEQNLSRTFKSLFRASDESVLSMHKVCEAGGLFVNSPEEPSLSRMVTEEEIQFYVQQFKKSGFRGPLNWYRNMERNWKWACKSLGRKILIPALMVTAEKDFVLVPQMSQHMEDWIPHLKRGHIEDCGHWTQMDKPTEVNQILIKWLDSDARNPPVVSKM
sdo1 growth – restores growth of sdo1-depleted yeast; 140,000 tested, 0.21% active; S. cerevisiae sdo1-depleted JHY4D growth rescue, OD600 30 h; hits give high values; pdr5 snq2 efflux-pump mutant strain; z-score at 10 µM;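 active means z-score above 3 at both the 24 hr and the 30 hr optical density reads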
MRP resist rev – reverses drug resistance mediated by MRP. H69AR cells + 2 uM doxorubicin, CellTiter-Glo, 72 h. differential viability (reversal), % at 10 µM. 85,000 tested, 0.04% active. AID 602;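 active means viability drop by adding the cancer drug above about 55%, with treated viability meeting a 40% cutoff, limit read from the data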;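 further: larger differential means the compound sensitizes cells more to doxorubicin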
sEH inhibitor – soluble epoxide hydrolase (human) inhibition; P34913; recombinant human sEH enzymatic activity assay; inhibition, % at 2 µM; 91,000 tested, 0.34% active; in the data active means inhibition above about 80%
Hits are given with their value; - = inactive; . = not tested or not shown; [ ] = dose if it differs, or a comment. In the library only some 1% were active in any assay of this set; here they are far more common.

SMILES	MRP-1 activ	Phagocytosis inh	sEH activator	sdo1 growth	MRP resist rev	sEH inhibitor
CCc1nnc(NC(=O)c2ccc(COc3ccc(C)cc3)o2)s1	6.2	-	-	-	-	-
COc1ccc(-c2cc3nc(C)cc(N4CC(C)CC(C)C4)n3n2)cc1 (stereo unspecified)	5.1	.	-	-	-	-
O=C(NCCC1=CCCCC1)c1ccc2c(c1)N(Cc1ccccc1)C(=O)CS2	-	-	-	-	-	82
COc1ccccc1NS(=O)(=O)c1cc(NC(=O)/C=C/c2cccs2)ccc1N1CCOCC1	6.0	-	.	-	.	.
Cc1ccc(NC(=O)CSc2n[nH]c(=O)n2C2CC2)cc1S(=O)(=O)N1CCOCC1	-	-	.	-	.	.
C#CCONC(=O)c1cc(OCC(F)(F)F)ccc1OCC(F)(F)F	-	.	-	-	.	-
O=C(CCCN1C(=O)c2ccccc2C1=O)Nc1ccc(S(=O)(=O)N2CCCCC2)cc1	-	-	-	-	-	89
N#Cc1ccc(NC(=O)c2cc3cc4c5c(c3oc2=N)CCCN5CCC4)cc1	.	.	.	.	-	.
CC(=O)c1cccc(NC(=O)C2CCCN(S(=O)(=O)c3ccc(F)cc3)C2)c1 (stereo unspecified)	-	.	-	-	-	-
CCN1C(=O)C(O)(CC(=O)c2ccccn2)c2ccccc21 (stereo unspecified)	-	-	-	-	-	-
N=c1oc2c3c4c(cc2cc1C(=O)Nc1ccccc1)CCCN4CCC3	6.4	-	-	-	.	-
Cc1ccc(C=Nc2ccccc2C(N)=O)o1	-	-	.	-	.	.
COc1ccc2cc3cc(C(=O)Nc4cc(OC)c(OC)c(OC)c4)oc3nc2c1	-	-	-	-	-	-
Cc1ccsc1CNn1cnnc1SCc1ccc(Cl)cc1	6.3	.	-	-	-	-
COc1ccccc1NS(=O)(=O)c1cc([N+](=O)[O-])ccc1N/N=C/c1sc(N2CCOCC2)nc1-c1ccccc1	-	-	.	-	.	.
N#CC1=C(N)SC(N)=C(C#N)C1c1cccc(O)c1	5.1	.	-	-	-	-
CC(=O)c1ccc(N2CCN(c3ccc(C(F)(F)F)cn3)CC2)cc1	7.8	-	.	-	.	.
O=C(Cn1nnc(-c2ccc(Cl)cc2)n1)NCC1CCCCC1	-	-	-	-	-	-
CCOC(=O)c1cnc2c(C)c(C)ccc2c1Nc1ccc(S(=O)(=O)Nc2ncccn2)cc1	-	-	.	-	.	.
O=C(Nc1ccc(O)cc1)C1CCCO1 (stereo unspecified)	28	-	-	-	-	-
O=C(CN1CCSC1=NCc1ccccc1)c1ccc(Cl)cc1	-	-	.	-	.	.
CSc1nc(NC(C)=O)nc(C)c1Br	-	.	-	-	-	-
CC(=O)c1c(C)[nH]c(C(=O)NCc2ccccc2Cl)c1C	-	.	-	-	-	85
CCCC1CCC(=C(C#N)C(N)=O)CC1 (stereo unspecified)	-	-	.	-	.	.
O=C(NNC(=O)c1cccc(S(=O)(=O)N2CCN(c3ccccc3)CC2)c1)c1ccc(Cl)cc1	10	-	.	-	.	.
SMILES	MRP-1 activ	Phagocytosis inh	sEH activator	sdo1 growth	MRP resist rev	sEH inhibitor
CC(=O)Nc1ccc(NC2=Nc3ccccc3N3C2=Nc2c(c(C)nn2-c2ccccc2)C3c2ccccc2)cc1 (stereo unspecified)	-	.	-	-	-	-
O=C(CSc1ncn[nH]1)N1N=C2/C(=C/c3ccco3)CCCC2C1c1ccco1 (stereo unspecified)	8.4	-	-	-	-	-
O=C(c1ccc(COc2ccc(Cl)cc2)o1)N1N=C(C(F)F)CC1(O)C(F)F (stereo unspecified)	5.6	-	.	-	.	.
COC(=O)Nc1ccc(S(=O)(=O)Nc2ccc(C)cc2)cc1	-	-	-	-	.	-
Cc1ccc(S(=O)(=O)N(C#N)c2nc(C)cc(C)n2)cc1	-	-	-	-	-	-
Cc1ccc(N2C(=O)CC(n3nc(C)cc3C)C2=O)cc1 (stereo unspecified)	-	-	-	-	-	-
O=C1Nc2cccnc2Sc2ccccc21	-	-	-	-	-	-
O=C(Nc1cccc(F)c1)NC1CC2CCCC(C1)N2C1CC1 (stereo unspecified)	-	-	-	-	-	83.5
O=C(Cn1[nH]c(=O)c2ccccc2c1=O)Nc1ccc(-c2nnc3n2CCCCC3)cc1	-	-	-	-	.	-
COc1ccccc1CP(=O)(c1ccccc1)c1ccccc1	-	-	.	-	.	.
Cc1c(NC(=O)CSc2ccccc2C(=O)Nc2cccnc2)c(=O)n(-c2ccccc2)n1C	-	-	.	-	-	.
COc1ccc(C2=NN(C(=O)c3cccs3)C(c3ccc(OC)cc3)C2)cc1 (stereo unspecified)	7.5	-	.	-	.	.
